Results from PubChem BioAssay AID463173 (ICCB-Longwood Screening Facility, Harvard Medical School, 2010).
Among all 52,000 compounds or so, about 4,300 (8.3%) were called active. Many of the other results were omitted from the sample, so actives are more common in it than they were. Unmarked numbers belong to inactive results. No stated cut-off is given here; in the data, active means survival mostly below about 52% (no sharp cut-off); inactive means mostly above about 56%.

These compounds were tested on DeltatarO mutant (assay: S. aureus survival, RN4220 and DeltatarO strains – OD600, teichoic acid synthesis inhibitors, primary screen (AID 463173)). Settings: S. aureus RN4220 wild type/DeltatarO growth, OD600, 18 h, active compounds read low, screened at 18.75 µg/mL (by protocol).
For `NS(=O)(=O)c1ccc(CCNC(=O)C2CCN(c3ncnc4c3nc3n4CCCCC3)CC2)cc1`, the survival was 83%.
In the case of `CC1=Nc2cc(C(=O)NCCc3ccc(Cl)cc3)ccc2Sc2c(C)ccc(C)c21`, the survival is reported as 74%.
`CCOc1ccc(NS(=O)(=O)c2cc(Br)cc3c2N(C(=O)C2CC2)CC3)cc1` showed a survival of 79%.
With `Cc1ccc(C)c(NC(=O)Nc2csc3c2CCCC3)c1` the survival was 75%.
With `C#CCN1CCc2cc(OC)c(OC)cc2C1C` (configuration not stated) the survival was 101%.
`O=C(Cn1cc(SCc2ccc(F)cc2)c2ccccc21)N1CCCCC1` was tested, and the survival was 79%.
With `Cc1ccc(-n2nc3c(N4CCC(C(=O)NC5CCCCC5)CC4)nnc(C)c3c2C)cc1` the survival was 81%.
Compound `O=S1(=O)c2ccccc2N(Cc2ccccc2)c2ccccc21` has a survival of 69%.
With `CCOC(=O)c1cc(NC(=O)c2ccc(OC)cc2)c(=O)n2c1oc1ccc(Cl)cc12` the survival was 46% (active).
For `CCCCCN1N=C(C)CC1=O`, the survival was 39% (active).
For `CCOc1ccc(N(CC)S(=O)(=O)c2cc(Br)cc3c2N(C(C)=O)C(C)C3)cc1` (configuration not stated), the survival was 60%.
`Cc1ccc2cccc(NC(=O)c3cccc4c(Br)cccc34)c2n1` was tested, and the survival was 134%.
In the case of `NS(=O)(=O)c1ccc(CCNC(=O)Cn2c(=O)c3cccn3c3ccc(F)cc32)cc1`, the survival is reported as 89%.
In the case of `Fc1ccc(-c2nc(Nc3cccc(C(F)(F)F)c3)nc3c2COc2ccccc2-3)cc1`, the survival is reported as 54%.
In the case of `COC(=O)c1c(NC(=O)C(C)Oc2ccc(Cl)c(C)c2)sc(C)c1C` (configuration not stated), the survival is reported as 15% (active).
In the case of `Cc1ccc(-n2nc(C)c3c(C)cc(=O)n(CC(=O)Nc4cc(Cl)ccc4C)c32)cc1`, the survival is reported as 125%.
Compound `COc1ccc2nc(SCC(=O)O)[nH]c2c1` has a survival of 104%.
In the case of `CCn1c(C(=O)NCCc2ccc(OC)c(OC)c2)cc2sc(Cl)cc21`, the survival is reported as 32% (active).
Work on `COc1cc(C2c3c(-c4cc(C)ccc4O)n[nH]c3C(=O)N2Cc2cccnc2)cc(OC)c1OC` (configuration not stated) yielded a survival of 83%.
`CCCn1c2ccccc2c2cnn(CC(=O)NCC3CCN(Cc4ccccc4C)CC3)c(=O)c21` showed a survival of 55%.
Work on `COc1ccc(NC(=O)c2sc3nc4c(cc3c2N)CCCCCC4)cc1` yielded a survival of 127%.
Compound `CCOc1ccc(S(=O)(=O)N(CC(=O)Nc2ccc3c(c2)OCO3)c2ccc(C)cc2)cc1` has a survival of 50%.
In the case of `Cc1cccc(Cn2c(-c3ccccc3)nc3ccccc32)c1`, the survival is reported as -2% (active).
For `CC(C)N(C)NC(=S)Nc1ccccc1`, the survival was 77%.
`COc1ccc(Cl)cc1NC(=O)c1cnc(N2CCCCC2)c2ccccc12` showed a survival of 78%.
With `COc1ccccc1-c1cc(C(=O)Nc2ccccc2C(F)(F)F)no1` the survival was 71%.
`CCCCc1c(C)nc2c(-c3ccc(OC)cc3)c(C)[nH]n2c1=O` was tested, and the survival was 7% (active).
With `COC(=O)c1sc(NC(=O)/C=C/c2ccc(OC)c(OC)c2)c(C(=O)OC)c1C` the survival was 37% (active).
With `COc1ccc(-c2noc(CNC(=O)c3ccc(OC)cc3OC)n2)cc1` the survival was 62% (active).
`Brc1cccc(-c2nnn3c2nc(N2CCCCC2)c2ccccc23)c1` gave a survival of 62%.
With `CCCC(=O)Nc1ccc(-c2nc3ncccc3o2)cc1C` the survival was 69%.
For `O=C(Nc1ccc(N2CCOCC2)cc1)c1ncn[nH]1`, the survival was 86%.
`Cc1cc(C)cc(NC(=O)CSc2nnc(COc3ccccc3Cl)o2)c1` was tested, and the survival was 12% (active).
`COc1ccc(OC)c(NC(=O)CCn2cccn2)c1` was tested, and the survival was 47% (active).
In the case of `Cn1c(-c2ccccc2)cnc1NCc1ccccc1O`, the survival is reported as 46% (active).
Work on `COc1ccc(C(CC(=O)Nc2ccc(F)c(Cl)c2)N2Cc3ccccc3C2=O)cc1OC` (configuration not stated) yielded a survival of 75%.
`Cc1ccc(NC(=O)Cn2c(=O)ccc3cc(S(=O)(=O)N4CCCC4)ccc32)cc1C` was tested, and the survival was 98%.
`CCN(c1ccccc1)S(=O)(=O)c1nnc(NC(=O)C(C)Oc2ccccc2)s1` (configuration not stated) was tested, and the survival was 43%.
`Cc1ccc(NC(=O)C2CCCN2S(=O)(=O)c2ccc3c(c2)n(C)c(=O)c(=O)n3C)cc1C` (configuration not stated) showed a survival of 115%.
Work on `Cc1ccc(NC(=O)Cn2cc(S(=O)(=O)c3ccc(C)cc3)c(=O)c3cc4c(cc32)OCO4)cc1` yielded a survival of 58%.
Work on `Cc1ccc(-n2ncc(C(=O)NCCCN3CCN(c4cccc(Cl)c4)CC3)c2-n2cccc2)cc1` yielded a survival of 75%.
With `Cc1cc(N2CCCCC2)nc2ccc(NC(=O)CCC(=O)N3CCN(c4ccccc4)CC3)cc12` the survival was 62%.
`Cc1cccc(N2C(=O)CS/C2=N/NC(=O)c2cccc(Cl)c2)c1` gave a survival of 97%.
`Cc1nnc(SCC(=O)O)o1` showed a survival of 75%.
Work on `COc1ccc(CCNC(=O)CSC2=Nc3ccccc3C3=NC(CCC(=O)NCc4ccccc4)C(=O)N23)cc1OC` (configuration not stated) yielded a survival of 107%.
`CCOc1ccc(NC(=O)Cn2c(=O)n(Cc3ccc(C(=O)NCc4ccc(C)cc4)cc3)c(=O)c3ccccc32)cc1` was tested, and the survival was 75%.
In the case of `Cc1cccc(Cc2c(C)nc3nc(SCc4ccccc4C)nn3c2C)c1`, the survival is reported as 95%.
Compound `N/C(=N\c1nc2ccccc2o1)NC(=O)/C=C/c1ccco1` has a survival of 85%.
`O=C(Nc1ccc(F)cc1)C1CCN(c2nc3ccccc3nc2C(F)(F)F)CC1` showed a survival of 118%.
In the case of `Cc1ccccc1OCc1ccc(-c2nc(C#N)c(N3CCC(C(N)=O)CC3)o2)o1`, the survival is reported as 38% (active).
`Cc1ccc(S(=O)(=O)N2CCCc3cc(NS(=O)(=O)c4ccc(F)cc4)ccc32)cc1` was tested, and the survival was 74%.
With `O=C(CSc1ncn(-c2ccccc2)n1)c1ccc(Cl)cc1` the survival was 74%.
`Cc1ccccc1CN1c2ccccc2-c2nc(SCC(=O)NCCc3ccccc3)ncc2S1(=O)=O` gave a survival of 66%.
With `O=C(Nc1nnc(S(=O)(=O)N2CCOCC2)s1)c1cccc(Br)c1` the survival was 42% (active).
Compound `O=C(Nc1cccc(Cl)c1)C1CCN(c2nc3ccccc3nc2C(F)(F)F)CC1` has a survival of 70%.
`Cc1c(Cl)cccc1Nc1sc(C(=O)c2ccccc2)c(N)c1S(=O)(=O)c1ccccc1` showed a survival of 71%.
`CCN(c1cc(C)cc(C)c1)S(=O)(=O)c1nnc(NC(=O)c2ccco2)s1` gave a survival of 52%.
`Cc1cc(C)c2nc(NCCNC(=O)C3CCCCC3)c(C#N)cc2c1` showed a survival of 93%.
For `Cc1ccc2oc3c(c(=O)c2c1)C1(C(=O)N(C)c2ccccc21)N(CCCO)C3=O` (configuration not stated), the survival was 51% (active).
Compound `CC(=O)c1cccc(NS(=O)(=O)c2cc3c(cc2C)N(C(C)=O)CCO3)c1` has a survival of 95%.
Work on `O=S(=O)(NCCc1csc2nc(-c3ccccc3)nn12)c1ccc(Cl)s1` yielded a survival of 86%.
With `CCOC(=O)/C(C)=C1\NC(C)(C)Cc2ccccc21` the survival was 92%.
`COc1ccc(NC(=O)CSc2nc3ccncc3[nH]2)c(OC)c1` showed a survival of 95%.
With `Cc1nn2c(=O)cc(COc3ccc(/C=C(\C#N)C(=O)Nc4ccc(F)cc4)cc3)nc2s1` the survival was 58%.
In the case of `CCOc1ccccc1Oc1ncnc2c1oc1ccccc12`, the survival is reported as 83%.
For `C#CCOc1ccc(-c2nnc(Nc3ccc(NC(C)=O)cc3)c3ccccc23)cc1`, the survival was 60%.
`Cc1cccn2c(=O)c(C(=O)NCc3ccc(F)cc3)c(O)nc12` showed a survival of 119%.
`CCOc1cc(-c2ccc(OC(=O)c3ccc(Cl)cc3)c(OC)c2)cc(=O)c2c(C)oc(C)c12` gave a survival of 80%.
With `Cc1ccc(NC(=O)CSc2ncc(-c3ccccc3)[nH]2)cc1` the survival was 51%.
With `Cc1ccccc1C(=O)Nc1ccc2nc(N3CCCCC3)cc(C)c2c1` the survival was 32% (active).
Compound `COc1ccc(OC)c(NC(=O)Cc2c(C)n(C(=O)c3ccc(Cl)cc3)c3ccc(OC)cc23)c1` has a survival of 74%.
Work on `Cc1c(Cl)cccc1NC(=O)CCn1c(=O)c2cccn2c2ccccc21` yielded a survival of 49%.
With `Cc1cccc(NC(=O)Cn2cc(C(=O)c3ccco3)c3ccccc32)c1C` the survival was 55%.
With `CCOC(=O)C1CCN(C(=O)C2CCN(C3=NS(=O)(=O)C(c4ccc(C)cc4)=C3CC)CC2)CC1` the survival was 115%.
Work on `COc1ccc(Cl)cc1NC(=O)CCCn1c(=O)c2cccn2c2cccnc21` yielded a survival of 87%.
Compound `CCN(CC)S(=O)(=O)c1ccc2c(c1)c(=O)c(C(=O)NCCc1ccccc1)cn2C` has a survival of 85%.
`COc1ccc(-c2cc(C)no2)cc1S(=O)(=O)N1CCc2ccccc21` was tested, and the survival was 67%.
Work on `CCCCN(CC)CCNC(=O)Cn1c(=O)c2cccn2c2cccnc21` yielded a survival of 80%.
Compound `CCN(CC)C(=O)C1CCCN(c2ncnc3onc(C)c23)C1` (configuration not stated) has a survival of 99%.
`CCCn1c2ccccc2c2cnn(CC(=O)N3CCN(c4ccccc4F)CC3)c(=O)c21` was tested, and the survival was -4% (active).
`CN1CCN(C(=S)NCC2CCCO2)CC1` (configuration not stated) showed a survival of 64%.
`COc1cccc(/C=N/NC(=O)COc2c(C)cccc2C)c1O` was tested, and the survival was 88%.
For `CC(C)Oc1ccc(CNC(=O)Cn2c(=O)oc3ccccc32)cc1`, the survival was 77%.
In the case of `COc1ccc(C(=O)c2oc3ccccc3c2NC(=O)c2cccc(OC)c2)cc1`, the survival is reported as 58%.
`Cc1ccccc1Cn1c(CN2CCC(C(=O)NCCN(C)C)CC2)cc2ccccc21` was tested, and the survival was 112%.
Work on `CCn1nc(-c2ccccc2)c(-c2ccccc2)c(C(=O)Nc2ccccc2C(N)=O)c1=O` yielded a survival of 77%.
Work on `O=S(=O)(c1ccccc1)c1nc(-c2cccc(Cl)c2)oc1N1CCOCC1` yielded a survival of 57%.
Compound `Cc1ccc(NC(=O)Cn2c(=O)n(Cc3nc(-c4ccccc4)no3)c(=O)c3cc4c(cc32)OCO4)c(C)c1` has a survival of 62%.
In the case of `COc1ccc(OC)c(-c2noc(N3CCN(c4ccc(Cl)cc4)CC3)n2)c1`, the survival is reported as 88%.
With `COc1cccc(-n2c(=O)c3c(C)c(C)sc3n(CC(=O)NCc3ccccc3)c2=O)c1` the survival was 102%.
`CC(=O)N1CCCc2cc(S(=O)(=O)N3CCC(N(C)C(C)C)CC3)ccc21` showed a survival of 94%.
`CC(C)(C)OC(=O)N1CCC(c2c(C(=O)O)cnn2-c2ccc(F)cc2F)CC1` was tested, and the survival was 87%.
